From PubChem BioAssay AID1159580 (chemical genetic matrix, 2015)
“And” between values parts separate entries of the source, which are not always exact repeats. Equal values may be shown once. The whole screen tested about 5,500 compounds, of which about 2,000 (36%) were called active. Roughly 18% stayed inconclusive and do not appear here. Rule as the data show it: active = normalized growth mostly below about 0.91 (no sharp cut-off); inconclusive = no clear call, values can overlap the other calls; inactive = mostly above about 0.92. The list shows a part of the results.

Assay: chemical genetic growth profiling, strain panel (AID 1159580);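 also: tested at 20 µM; growth read once vehicle control cultures reached saturation at 30 °C; 1 = growth at the plate median or of vehicle wells; lower values mean less growth of the strain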
Details: S. cerevisiae deletion strains, growth OD

Measured: normalized growth

Nc1nc(N)c2nc(-c3ccccc3)c(N)nc2n1
inactive: locus YAL013W, strain DEP1, stronger effect = lower value 1 | locus YAL021C, strain ccr4, stronger effect = lower value 1.01 | locus YAL026C, strain drs2, stronger effect = lower value 1.01 | locus YAL030W, strain snc1, stronger effect = lower value 0.998 | locus YAL040C, strain CLN3, stronger effect = lower value 0.986 | locus YBL061C, strain skt5, stronger effect = lower value 1 | locus YBR009C, strain hhf1, stronger effect = lower value 0.969 | locus YBR021W, strain FUR4, stronger effect = lower value 1.01 | locus YBR023C, strain chs3, stronger effect = lower value 0.997 | locus YBR171W, strain sec66, stronger effect = lower value 1.01 | locus YBR229C, strain ROT2, stronger effect = lower value 1 | locus YBR231C, strain swc5, stronger effect = lower value 1 | locus YBR279W, strain paf1, stronger effect = lower value 0.994 | locus YCL011C, strain gbp2, stronger effect = lower value 0.992 | locus YCL016C, strain dcc1, stronger effect = lower value 0.999 | locus YCL029C, strain bik1, stronger effect = lower value 1.01 | locus YCL061C, strain MRC1 (second series), stronger effect = lower value 0.989 | locus YCL061C, strain MRC1, stronger effect = lower value 1.01 | locus YCL069W, strain vba3, stronger effect = lower value 1 | locus YCR088W, strain abp1, stronger effect = lower value 0.992 | locus YDL005C, strain med2, stronger effect = lower value 1.01 | locus YDL035C, strain GPR1, stronger effect = lower value 1.01 | locus YDL040C, strain nat1, stronger effect = lower value 1.01 | locus YDL074C, strain BRE1, stronger effect = lower value 0.973 | locus YDL101C, strain DUN1, stronger effect = lower value 1.01 | locus YDL134C, strain PPH21, stronger effect = lower value 1 | locus YDL185W, strain tfp1, stronger effect = lower value 1.01 | locus YDL192W, strain arf1, stronger effect = lower value 1.01 | locus YDR001C, strain nth1, stronger effect = lower value 1.02 | locus YDR069C, strain doa4, stronger effect = lower value 1 | locus YDR101C, strain arx1, stronger effect = lower value 0.999 | locus YDR137W, strain rgp1, stronger effect = lower value 1 | locus YDR150W, strain NUM1, stronger effect = lower value 0.987 and 0.981 | locus YDR159W, strain sac3, stronger effect = lower value 0.951 | locus YDR162C, strain NBP2, stronger effect = lower value 1.01 | locus YDR195W, strain ref2 1 | locus YDR297W, strain sur2, stronger effect = lower value 1 | locus YDR318W, strain mcm21, stronger effect = lower value 1 | locus YDR334W, strain swr1, stronger effect = lower value 1 | locus YDR335W, strain msn5, stronger effect = lower value 1 | locus YDR363W, strain ESC2, stronger effect = lower value 1 | locus YDR388W, stronger effect = lower value 1.01 | locus YDR392W, strain spt3, stronger effect = lower value 0.946 | locus YDR502C, strain sam2, stronger effect = lower value 1 | locus YEL003W, strain gim4, stronger effect = lower value 1.01 | locus YEL037C, strain rad23, stronger effect = lower value 0.997 | locus YEL061C, strain CIN8 (second series), stronger effect = lower value 1 | locus YEL061C, strain CIN8, stronger effect = lower value 1 | locus YER002W, strain NOP16, stronger effect = lower value 1 | locus YER015W, strain faa2, stronger effect = lower value 0.993 | locus YER016W, strain bim1, stronger effect = lower value 0.966 | locus YER110C, stronger effect = lower value 1.01 | locus YER111C, strain swi4, stronger effect = lower value 1.01 | locus YER155C, strain BEM2 (second series), stronger effect = lower value 0.957 | locus YER155C, strain BEM2, stronger effect = lower value 1.01 | locus YER167W, strain BCK2, stronger effect = lower value 1.01 | locus YFR010W, strain ubp6, stronger effect = lower value 1.02 | locus YGL078C, strain dbp3, stronger effect = lower value 1.01 | locus YGL086W, strain mad1, stronger effect = lower value 1 | locus YGL167C, strain pmr1, stronger effect = lower value 1.01 | locus YGL173C, strain kem1, stronger effect = lower value 1 | locus YGL227W, strain vid30, stronger effect = lower value 1.01 | locus YGL240W, strain doc1, stronger effect = lower value 1 | locus YGL248W, strain PDE1, stronger effect = lower value 0.999 | locus YGL253W, strain hxk2, stronger effect = lower value 0.99 | locus YGR078C, strain PAC10, stronger effect = lower value 0.996 and 0.977 | locus YGR135W, strain pre9, stronger effect = lower value 1.01 | locus YGR229C, strain SMI1, stronger effect = lower value 1.02 | locus YGR252W, strain gcn5, stronger effect = lower value 0.939 | locus YHR013C, strain ard1, stronger effect = lower value 0.978 | locus YHR027C, strain rpn1, stronger effect = lower value 1 | locus YHR030C, strain SLT2, stronger effect = lower value 0.999 and 0.991 | locus YHR079C, strain IRE1 (second series), stronger effect = lower value 1.02 | locus YHR079C, strain IRE1, stronger effect = lower value 0.975 | locus YHR094C, strain hxt1, stronger effect = lower value 1 | locus YHR129C, strain ARP1, stronger effect = lower value 0.993 | locus YHR142W, strain chs7, stronger effect = lower value 0.996 | locus YHR200W, strain rpn10, stronger effect = lower value 1.01 | locus YIL066C, strain RNR3, stronger effect = lower value 1 | locus YIL073C, strain SPO22, stronger effect = lower value 1.05 | locus YIL125W, strain kgd1, stronger effect = lower value 1.01 | locus YIR030C, strain dcg1, stronger effect = lower value 1.01 | locus YJL092W, strain hpr5, stronger effect = lower value 1.01 | locus YJL095W, strain BCK1 (second series), stronger effect = lower value 1.01 | locus YJL095W, strain BCK1, stronger effect = lower value 0.988 | locus YJL115W, strain asf1, stronger effect = lower value 1 | locus YJL129C, strain trk1, stronger effect = lower value 0.993 | locus YJL134W, strain LCB3, stronger effect = lower value 1 | locus YJL154C, strain vps35, stronger effect = lower value 0.992 | locus YJL164C, strain tpk1, stronger effect = lower value 0.981 | locus YJL166W, strain qcr8, stronger effect = lower value 1.02 | locus YJL168C, strain set2, stronger effect = lower value 1.01 | locus YJL187C, strain SWE1 (second series), stronger effect = lower value 1 | locus YJR043C, strain POL32, stronger effect = lower value 0.994 | locus YJR066W, strain TOR1, stronger effect = lower value 0.938
